# Screening results: PubChem BioAssay, Broad Institute
# GSIS activator: GLuc luminescence reporter in INS-1E cells, primary screen for activators of glucose-dependent secretion of insulin | INS-1E GLuc reporter insulin secretion, 2-3 h | activation, % at 16.6 µM | actives 0.61% (n = 370,000);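 active = lowest replicate activation of at least 40%, so every replicate reaches that level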;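 also: 0% = median of neutral control wells and 100% = median of IBMX positive control wells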
# LGR2 antag: blocks bursicon-induced cAMP signaling via Drosophila LGR2 | HEK293 LGR2, CRE-luciferase, bursicon-stimulated, 4 h | AID 720647 | actives 0.35% (n = 380,000) | inhibition, % at 9.99 µM;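 active = drop in luminescence signal, shown as inhibition above about 50% in the replicate tests, limit read from the data, passing the limit was not always enough; inconclusive = probably only some replicates passing the limit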;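 also: agonist challenge used bursicon conditioned medium at about half maximal strength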
# EWS-Fli inh: inhibitors of EWS/Fli oncoprotein transcriptional activity; A673 NR0B1-luciferase reporter, viability-normalised; inhibition, % at 12.6 µM; actives 0.67% (n = 350,000); AID 651661;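 active = mean inhibition of at least 50% after viability correction, with every replicate also passing that limit; inconclusive = mean reaches 50% but only one of two replicates passes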;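 also: firefly luciferase signal divided by Alamar Blue viability fluorescence both relative to DMSO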
# CFTR F508del cor: CFTR F508del correction in bronchial cells; CFBE cells, YFP halide quenching; stimulated with forskolin plus potentiator P3; % fluorescence drop versus neutral controls; activity (quench increase), % at 7.58 µM; actives 0.36% (n = 350,000);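 active = mean added fluorescence quench of at least 8% versus neutral control, with both replicates also reaching 8%; inconclusive = only one of the mean or replicate conditions met; inactive = mean below 8% and not both replicates reaching 8%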;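 also: cells transiently co-express mutant CFTR-F508del with the halide-sensitive YFP; corrector assay measuring rescue of mutant channel to the surface after 24 h compound exposure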
# RAD54 inh: blocks human RAD54 Holliday junction branch migration. FAM/BHQ fluorescence. Q92698. actives 0.14% (n = 360,000). inhibition, % at 10.4 µM;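 active = mean normalized replicate activity at least 40 and at least half of replicates scoring 40 or more; inconclusive = only one of the two criteria met; inactive = mean below 40 and under half of replicates reaching 40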;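 also: 0% = median of neutral control wells and 100% = median of positive control wells; inhibitors cause a drop in the FAM fluorescence signal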
# RAD52 inh: blocks human RAD52 DNA annealing | recombinant RAD52 DNA annealing, FRET fluorescence | P43351 | actives 0.46% (n = 360,000) | inhibition, % at 18.7 µM;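 active = every replicate showing at least 50% inhibition; inconclusive = mean inhibition at least 50% but not in every replicate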
# Target sequence (P43351 whole entry, looked up): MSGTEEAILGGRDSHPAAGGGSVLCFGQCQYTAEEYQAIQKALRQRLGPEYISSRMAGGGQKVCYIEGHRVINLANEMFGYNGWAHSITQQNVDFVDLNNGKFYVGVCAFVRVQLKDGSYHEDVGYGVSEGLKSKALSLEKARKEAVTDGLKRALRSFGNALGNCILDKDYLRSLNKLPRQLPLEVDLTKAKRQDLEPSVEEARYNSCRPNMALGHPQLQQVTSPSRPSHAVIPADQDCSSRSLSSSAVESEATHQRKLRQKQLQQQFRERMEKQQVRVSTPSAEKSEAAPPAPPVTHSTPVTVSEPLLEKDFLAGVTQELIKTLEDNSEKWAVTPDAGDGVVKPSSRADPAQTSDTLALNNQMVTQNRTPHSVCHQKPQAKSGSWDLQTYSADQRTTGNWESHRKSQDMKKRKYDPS
# DNA binder FP: counter-screen for RAD52 inhibitors: DNA binding compounds; shares compounds with RAD52 inh; Salmon sperm DNA/acridine orange FP displacement; AC50, µM; actives 8% (n = 1,000);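 active = fitted half-maximal concentration for signal loss at or below twice the highest dose tested, in every separate run, actives reach about 64 µM in these data; inconclusive = runs disagree, or flat partial signal loss, or poor fit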
# Numbers without * were called inactive; i = inactive; ? = inconclusive; · = not tested or not shown. Shown are actives, neighbours in structure and some others; about 1.8% of the full set was active somewhere.
SMILES,GSIS activator,LGR2 antag,EWS-Fli inh,CFTR F508del cor,RAD54 inh,RAD52 inh,DNA binder FP
O=C(Sc1cccc2cccnc12)c1ccc(F)cc1,16,24,49,·,·,-3,·
Nc1ccn([C@@H]2O[C@H](CNCc3cccc4c3sc3ccccc34)[C@@H](O)[C@H]2O)c(=O)n1,·,1,-9,1,22,54*,i
CCCNC(=O)N1CC2(CCN(C(=O)CCC)CC2)c2c(n(C)c3cc(OC)ccc23)[C@H]1CO,-8,-13,3,1,·,5,·
O=C1CC(c2ccc(F)cc2)CC2=C1C=Nc1ccccc1N2 (stereo not drawn),-31,-4,2,4,·,-10,·
COc1ccc(N/C(N)=N/c2nc(C)cc(C)n2)c(OC)c1,-4,7,-3,5,·,9,·
Nc1nc(N)c2cc(Sc3ccc(Cl)cc3)ccc2n1,187*,0,12,3,14,85*,i
Cc1ccccc1S(=O)(=O)N1CCCCN2[C@@H](CO)[C@@H](c3ccc(-c4ccccc4)cc3)[C@@H]2C1,·,·,14,-2,-1,-30,·
CC(=O)OC1C([N+]2(C)CCCCC2)C[C@H]2C3CC[C@H]4C[C@H](OC(C)=O)C([N+]5(C)CCCCC5)CC4(C)[C@H]3CCC12C (stereo partly drawn),·,·,-5,-3,-13,50*,i
C[C@@H]1CN([C@@H](C)CO)C(=O)c2cc(NC(=O)C3CCCCC3)ccc2O[C@@H](C)CCCCO[C@H]1CN(C)C(=O)Nc1ccccc1,-7,-1,-17,1,1,-1,·
COc1ccc(-c2nc3c(C(=O)NCCN(C)C)cccc3c3ccccc23)cc1,·,·,4,11*,·,101*,?
O=C(NCC[C@@H]1CC[C@H](NC(=O)C2CCC2)[C@@H](CO)O1)c1ccc(F)cc1,9,14,-10,0,-4,-11,·
CCN(CC)CCn1c2ccccc2c2nc3ccccc3nc21,9,-70,5,24*,106*,89*,i
Cc1nn(C)c(C)c1/C=C(/C(=O)C(C)(C)C)n1cncn1,16,23,22,-7,8,-6,·
NC(=S)NN=C1c2cc(OCCN3CCOCC3)ccc2-c2ccc(OCCN3CCOCC3)cc21,6,104*,64*,-1,·,87*,i
CC1(C)Nc2cccc3cccc(c23)N1,-11,3,-8,-2,9,65*,i
CCOCCCn1c(C)nc2c[n+](CC(=O)c3ccc4ccccc4c3)cc(Br)c21,0,0,6,2,37,64*,i
CN(CCCCCCCCCCN(C)C(=O)Oc1cccc([N+](C)(C)C)c1)C(=O)Oc1cccc([N+](C)(C)C)c1,-12,-3,5,-4,-5,52*,i
O=C(CCN=C1NS(=O)(=O)c2ccccc21)N1CCc2ccccc2C1,13,6,-5,1,·,-11,·
O=S(=O)(c1ccc(-c2ccccc2)cc1)N1C[C@@H]2N[C@H](C1)C2c1ccc(-c2cncnc2)cc1 (stereo partly drawn),3,13,-7,3,·,28,·
CN(C)CCOC(=O)c1ccc2[nH]c3c(c2c1)CSCC3,16,-3,14,0,·,99*,i
CC(C)CNc1ncnc2c1sc1nc(N3CCOCC3)c3c(c12)CC(C)(C)OC3,·,·,·,·,-2,·,·
C[n+]1ccc(/C=C/c2ccccc2O)c2ccccc21,2,-10,-5,4,·,54*,46µM*
Cc1cccn2c(=O)c3cc(C(N)=S)c(=N)n(CCCN4CCOCC4)c3nc12,67,3,15,2,·,86*,i
O=C(CN1C(=O)NC2(CCCc3ccccc32)C1=O)NCCc1ccc(F)cc1 (stereo not drawn),-20,-4,7,-1,-2,-3,·
C=CC(=O)Nc1cccc(Oc2nc(Nc3ccc(N4CCN(C)CC4)cc3OC)ncc2Cl)c1,133,36,14,-5,·,95*,i
CC(C)NC(=O)N(C)C[C@@H]1Oc2c(NC(=O)C3CC3)cccc2C(=O)N([C@@H](C)CO)C[C@@H]1C,1,7,3,-1,0,2,·
CCCCc1nc2sc3c(SCCN(C)C)ncnc3c2c2c1CCC2,4,-6,11,0,·,60*,i
